Experimental findings from PubChem BioAssay (NCATS) are described below.

Results filed as inconclusive are left out. Entries that show only a call come without a potency. Calls of active or inactive are those of the source. Calls come from the whole dose curve; as a rule, active = well fitted inhibition curve with a large enough effect; inconclusive = small, poorly fitted or top-dose-only effect; inactive = no such curve, though single readings can be large or run the other way.

This test can be described thus: qHTS for Inhibitors of ATXN expression: Validation (AID 588378). Note: nearly all actives have a fitted effect of over 75% in size. Conditions: cell-based ATXN2 expression reporter assay, luminescence; series mostly up to 57.1 µM. The essentials:
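Compounds were pinned onto attached HEK293 cells carrying an ATXN2-firefly luciferase construct and incubated 24 hrs at 37 degrees C. Each well then received a fluorescent viability reagent followed by luciferase substrate for end-point luminescence.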
On the technique in general: Quantitative high-throughput screening tests each substance at several concentrations.
With `O=C(O)CCC(=O)N1CCCC1C(=O)O` (stereo not drawn), the Potency result was “inactive”.
The result for `C=C(C)C1CC=C(C(=O)O)CC1` (stereo not drawn) reads “inactive”; that for `NC(=O)CNCCC(c1ccccc1)c1ccccc1`, “inactive”; that for `COc1ccccc1N1CCN(CCCNc2c(C)c(=O)n(C)c(=O)n2C)CC1`, “inactive”.
As for `C[C@@]1(C2CCCC2)Cc2cc(OCC(=O)O)c(Cl)c(Cl)c2C1=O`, the Potency result was “inactive”.
Regarding `O=C(O)/C(=C/c1c(C(=O)O)[nH]c2cc(Cl)cc(Cl)c12)c1ccccc1`, the Potency entry was “inactive”.
The result for `Cn1c(=O)[nH]c2ncn(C)c2c1=O` reads “inactive”; that for `N[C@@H](Cc1ccc(O)c(I)c1)C(=O)O`, “inactive”.
The result for `NC(=O)c1cc[n+](CC2=C(C(=O)O)N3C(=O)[C@@H](NC(=O)[C@@H](c4ccccc4)S(=O)(=O)[O-])[C@H]3SC2)cc1` reads “inactive”; that for `O=[N+]([O-])c1cccc2cn[nH]c12`, “inactive”; that for `c1ccc2nc(C3=NCCN3)ccc2c1`, “inactive”.
For the molecule `COc1ccccc1N1CCN(CCCCNC(=O)c2ccc3ccccc3c2)CC1`, the Potency result was “inactive”.
The result for `C#CCn1c(=O)c2c(ncn2C)n(C)c1=O` reads “inactive”; that for `CO/N=C(\C(=O)N[C@@H]1C(=O)N2C(C(=O)O)=C(CSc3nc(=O)c(O)nn3C)CSC12)c1csc(N)n1` (stereo partly drawn), “inactive”; that for `Nc1ccc(-c2nc3ccc(-c4nc5ccc(N)cc5[nH]4)cc3[nH]2)cc1`, “inactive”.
The result for `CCC(=O)N1CCN(C(=O)c2ccccc2)CC1` reads “inactive”; that for `Nc1ccc(N2C(=O)c3ccccc3C2=O)c(Cl)c1`, “inactive”.
Consider `NC(N)=N[C@@H](CCC(=O)O)C(=O)O`, for which the Potency entry is “inactive”.
Take `CC1CCN(CC[C@H]2CCCN2S(=O)(=O)c2cccc(O)c2)CC1`: the Potency result was “inactive”.
The value for `Cc1nc(N=Nc2ccc(S(=O)(=O)O)cc2S(=O)(=O)O)c(COP(=O)(O)O)c(C=O)c1O` was “inactive”; that for `CC(C)Cn1c(=O)n(C)c(=O)c2[nH]cnc21` was “inactive”.
With `CCCCCCCCCC[Si](C)(C)CCC(=O)NC(Cc1ccc(C)cc1)c1ccccc1` (stereo not drawn), the Potency entry is “inactive”.
The value for `CNc1ncnc2c1ncn2[C@H]1C[C@H](OP(=O)(O)O)[C@@H](COP(=O)(O)O)O1` was “inactive”.
The result for `NCCS(=O)O` reads “inactive”; that for `N=C(N)SCCN`, “inactive”.
The value for `NC1(C(=O)O)CC1` was “inactive”.
Take `O=C(O)c1cc(=O)cc(C(=O)O)[nH]1`: the Potency entry was “inactive”.
Regarding `c1ccc(C2CN3CCSC3=N2)cc1` (stereo not drawn), the Potency entry is “inactive”.
